Reference: the antibiotic and cytotoxicity screens of Wong et al. (2023)
Hit rate of the full screen: of about 39,000 compounds, about 3,300 (8.5%) were called active. The entries come from a sample that favours actives as a whole.

The molecules below were run on HepG2 (assay: cytotoxicity call (relative viability < 0.9)). Details: 10 µM.
In the case of COc1ccc(NC(=O)Nc2cccc3c2O[C@@H](CN(C)CC2CCCCC2)[C@H](C)CN([C@H](C)CO)C3=O)cc1, the cytotoxicity call is reported as “inactive”. With C[C@H](CO)N1C[C@H](C)[C@@H](CN(C)S(C)(=O)=O)OCCCC[C@H](C)Oc2ccc(NC(=O)c3ccncc3)cc2C1=O the cytotoxicity call was “inactive”. With COc1ccc(CN(C)C[C@H]2OCCCC[C@H](C)Oc3ccc(NC(=O)Nc4ccc(F)cc4)cc3C(=O)N([C@H](C)CO)C[C@H]2C)cc1 the cytotoxicity call was “active”. With COc1ccccc1C(=O)Nc1ccc2c(c1)C(=O)N(C)[C@@H]1CC[C@@H](CC(=O)NCCc3ccncc3)O[C@H]1CO2 the cytotoxicity call was “inactive”. For C#CC[C@H](c1nc2cc(Cl)ccc2c(=O)n1Nc1ccccc1)N(CCCN)C(=O)c1cccc(Cl)c1F, the cytotoxicity call was “active”. With C[C@H](CO)N1C[C@H](C)[C@@H](CN(C)S(=O)(=O)c2ccc(Cl)cc2)OCCCC[C@H](C)Oc2ccc(NS(=O)(=O)c3ccc(F)cc3)cc2C1=O the cytotoxicity call was “inactive”. In the case of COc1ccc2nc3ccc(Cl)cc3c(SCCCN)c2c1, the cytotoxicity call is reported as “inactive”. C[C@@H]1CN([C@@H](C)CO)C(=O)c2cccc(NC(=O)Nc3ccccc3)c2O[C@H]1CN(C)S(C)(=O)=O was tested, and the cytotoxicity call was “inactive”. In the case of C[C@H](CO)N1C[C@H](C)[C@@H](CN(C)C(=O)Nc2ccc(C(F)(F)F)cc2)Oc2ncc(/C=C/c3ccccc3)cc2C1=O, the cytotoxicity call is reported as “inactive”. For Cl.N=C(N)n1cccn1, the cytotoxicity call was “inactive”. In the case of C[C@@H]1CN([C@H](C)CO)C(=O)c2cc(NC(=O)Cc3ccccc3)ccc2O[C@@H](C)CCCCO[C@H]1CN(C)Cc1ccc(Cl)c(Cl)c1, the cytotoxicity call is reported as “active”. For C[C@H]1CCCCO[C@@H](CN(C)C(=O)Nc2ccc(C(F)(F)F)cc2)[C@@H](C)CN([C@@H](C)CO)C(=O)c2cc(NC(=O)Cc3ccccc3)ccc2O1, the cytotoxicity call was “inactive”. COc1ccc2c3c([nH]c2c1)[C@@H](CO)N(CC1CCCCC1)C[C@]13CN(C1)C(=O)Nc1cccc(c1)F was tested, and the cytotoxicity call was “inactive”. For C[C@H]1CN([C@@H](C)CO)C(=O)Cc2cc(NC(=O)Nc3ccc(C(F)(F)F)cc3)ccc2O[C@@H]1CN(C)Cc1ccc(C(=O)O)cc1, the cytotoxicity call was “inactive”. With CC(O)C(=O)[O-].[NH4+] (stereo not given) the cytotoxicity call was “inactive”. For O=C(Nc1ccc2c(c1)[C@H]1C[C@H](CC(=O)N3CCc4ccccc4C3)O[C@@H](CO)[C@H]1O2)C1CCOCC1, the cytotoxicity call was “inactive”. In the case of O=C(Nc1ccc(C(=O)Nc2ccc(C(=O)Nc3ccc(S(=O)(=O)O)c4cc(S(=O)(=O)O)cc(S(=O)(=O)O)c34)cc2)cc1)Nc1ccc(C(=O)Nc2ccc(C(=O)Nc3ccc(S(=O)(=O)O)c4cc(S(=O)(=O)O)cc(S(=O)(=O)O)c34)cc2)cc1, the cytotoxicity call is reported as “inactive”. In the case of C[C@@H]1CN([C@H](C)CO)S(=O)(=O)c2ccc(C#Cc3ccncc3)cc2O[C@@H]1CN(C)C(=O)Nc1ccc2c(c1)OCO2, the cytotoxicity call is reported as “active”. C[C@H](CO)N1C[C@H](C)[C@H](CN(C)C(=O)NC2CCCCC2)Oc2c(NS(=O)(=O)c3cn(C)cn3)cccc2C1=O was tested, and the cytotoxicity call was “inactive”. COc1ccc(NC(=O)N(C)C[C@H]2Oc3c(NC(=O)C4CCOCC4)cccc3C(=O)N([C@@H](C)CO)C[C@@H]2C)cc1 was tested, and the cytotoxicity call was “inactive”. In the case of COc1ccc(-c2c(O)c3c(OC)c4c(cc3oc2=O)OC(C)(C)C=C4)cc1, the cytotoxicity call is reported as “inactive”. In the case of C[C@@H]1CCCCO[C@H](CN(C)Cc2ccc(Cl)c(Cl)c2)[C@H](C)CN([C@@H](C)CO)C(=O)c2cc(NS(=O)(=O)c3ccc(Cl)cc3)ccc2O1, the cytotoxicity call is reported as “active”. C[C@@H]1CCCCO[C@H](CN(C)C(=O)Nc2cccc3ccccc23)[C@@H](C)CN([C@H](C)CO)C(=O)c2cc(NC(=O)c3ccccc3)ccc2O1 was tested, and the cytotoxicity call was “inactive”. NCC[C@H]1CC[C@@H](NC(=O)Cc2ccncc2)[C@@H](CO)O1 was tested, and the cytotoxicity call was “inactive”. For C[C@H](CO)N1C[C@H](C)[C@@H](CN(C)Cc2ccc(C(=O)O)cc2)OCc2ccccc2-c2c(n(C)c3ccccc23)C1=O, the cytotoxicity call was “inactive”. C[C@@H]1CN([C@H](C)CO)C(=O)c2cc(NC(=O)Nc3ccccc3)ccc2O[C@@H](C)CCCCO[C@@H]1CN(C)C(=O)Cc1ccccc1 was tested, and the cytotoxicity call was “inactive”. In the case of O=C(Nc1ccccc1)Nc1ccc(Nc2ccccc2)cc1, the cytotoxicity call is reported as “active”. C[C@H](CO)N1C[C@H](C)[C@@H](CN(C)C(=O)Nc2ccc(-c3ccccc3)cc2)OCc2ccccc2-c2c(n(C)c3ccccc23)C1=O was tested, and the cytotoxicity call was “inactive”. For C[C@@H]1CN([C@H](C)CO)C(=O)c2cc(NS(C)(=O)=O)ccc2O[C@H]1CN(C)C(=O)Nc1ccc(C(F)(F)F)cc1, the cytotoxicity call was “inactive”. With C[C@H](CO)N1C[C@H](C)[C@H](CN(C)C(=O)Nc2ccc(F)cc2)Oc2ccc(NC(=O)CCN3CCOCC3)cc2CC1=O the cytotoxicity call was “inactive”. In the case of C[C@@H]1CN([C@H](C)CO)C(=O)c2cc(C#CC3(O)CCCC3)cnc2O[C@H]1CN(C)C(=O)Cc1cccnc1, the cytotoxicity call is reported as “inactive”. In the case of C=CCC[C@@H](Cc1ccc(F)cc1)C(=O)OC[C@@H](NC(=O)[C@@H](CC=C)CC(=O)N[C@H](CO)Cc1ccccc1)C(C)(C)C, the cytotoxicity call is reported as “active”. In the case of CN(C)CC(=O)N1CC2(C1)[C@@H](c1ccccc1)[C@H](CO)N2S(C)(=O)=O, the cytotoxicity call is reported as “inactive”. For Cc1noc(C)c1NC(=O)N(C)C[C@H]1Oc2c(NS(=O)(=O)c3cn(C)cn3)cccc2C(=O)N([C@@H](C)CO)C[C@@H]1C, the cytotoxicity call was “inactive”. In the case of C[C@H](O)C#Cc1cnc2c(c1)C(=O)N([C@@H](C)CO)C[C@@H](C)[C@H](CN(C)C(=O)Nc1ccc(C(F)(F)F)cc1)O2, the cytotoxicity call is reported as “inactive”. With C[C@@H]1CN([C@@H](C)CO)S(=O)(=O)c2ccc(C#Cc3ccncc3)cc2O[C@H]1CN(C)C(=O)Nc1ccc2c(c1)OCO2 the cytotoxicity call was “active”. COc1ccc(S(=O)(=O)Nc2ccc3c(c2)C(=O)N([C@@H](C)CO)C[C@H](C)[C@H](CN(C)C(=O)Nc2cccc4ccccc24)OCCCC[C@H](C)O3)cc1 was tested, and the cytotoxicity call was “active”. In the case of C[C@@H]1CCCCO[C@@H](CN(C)C(=O)Nc2ccc(C(F)(F)F)cc2)[C@@H](C)CN([C@H](C)CO)C(=O)c2cc(NS(=O)(=O)c3cccs3)ccc2O1, the cytotoxicity call is reported as “inactive”. For CC(=C/C(=O)O)/C=C/c1ccccc1, the cytotoxicity call was “inactive”. In the case of C[C@@H]1CCCCO[C@@H](CN(C)S(=O)(=O)c2cn(C)cn2)[C@H](C)CN([C@@H](C)CO)C(=O)c2cc(NC(=O)Nc3cccc4ccccc34)ccc2O1, the cytotoxicity call is reported as “inactive”. With C[C@]12C(=O)N(CCC(=O)O)C(=O)[C@H]1[C@@H]1C=C[C@@H]2C1 the cytotoxicity call was “inactive”. With O=C(C[C@H]1CC[C@@H]2[C@H](COC[C@H](O)CN2C(=O)c2ccc3c(c2)OCO3)O1)NCCN1CCCCC1 the cytotoxicity call was “inactive”. COCCOC(=O)N1C(=O)[C@@]2(c3cc(C#CC4=CCCCC4)ccc31)[C@H](c1ccc(OCCO)cc1)N1[C@H](c3ccccc3)[C@H](c3ccccc3)OC(=O)[C@H]1[C@@H]2C(=O)N1CCCCCCC1 was tested, and the cytotoxicity call was “inactive”. COc1ccc(S(=O)(=O)N(C)C[C@H]2Oc3ccc(NC(=O)NC(C)C)cc3C(=O)N([C@@H](C)CO)C[C@@H]2C)cc1 was tested, and the cytotoxicity call was “inactive”. In the case of CC(C)C#Cc1ccc2c(c1)O[C@@H](CN(C)C(=O)Cc1ccccn1)[C@H](C)CN([C@@H](C)CO)S2(=O)=O, the cytotoxicity call is reported as “inactive”. For C[C@@H]1CN([C@@H](C)CO)C(=O)c2cccc(NC(=O)c3ccncc3)c2O[C@@H]1CN(C)Cc1ccc2c(c1)OCO2, the cytotoxicity call was “inactive”. With COCOC[C@H](C)N1C[C@@H](C)[C@H](CN(C)S(=O)(=O)c2ccc(F)cc2)OCCCC[C@H](C)Oc2ccc(NC(=O)Nc3ccccc3)cc2C1=O the cytotoxicity call was “inactive”. For Cc1ccc(S[C@]2(C(=O)NCC(C)C)CC(=O)N(C3Cc4ccccc4C3)[C@@H]2c2ccc(CO)cc2I)cc1, the cytotoxicity call was “inactive”. In the case of CN1C(=O)c2cc(NC(=O)c3ccc(F)cc3)ccc2OC[C@H]2O[C@H](CC(=O)N3CCOCC3)CC[C@H]21, the cytotoxicity call is reported as “inactive”. With C[C@@H]1CN([C@H](C)CO)C(=O)c2cc(NC(=O)C3CCCCC3)ccc2O[C@@H](C)CCCCO[C@H]1CN(C)S(=O)(=O)c1ccc(F)cc1 the cytotoxicity call was “inactive”. For O[C@@H](CCl)CN1CC[N+]2(CC1)CC[N+]1(CCN(C[C@@H](O)CCl)CC1)CC2, the cytotoxicity call was “inactive”. C[C@H](CO)N1C[C@H](C)[C@H](CN(C)S(=O)(=O)c2ccc(C#N)cc2)Oc2ncc(C#CC(C)(C)O)cc2C1=O was tested, and the cytotoxicity call was “inactive”. For COCC(=O)N(C)C[C@@H]1Oc2cc(C#Cc3ccccc3)ccc2S(=O)(=O)N([C@H](C)CO)C[C@@H]1C, the cytotoxicity call was “inactive”. For C[C@@H]1CCCCO[C@@H](CN(C)CC2CC2)[C@H](C)CN([C@@H](C)CO)C(=O)c2cc(NC(=O)Nc3ccc(C(F)(F)F)cc3)ccc2O1, the cytotoxicity call was “inactive”. For NC(=O)C1CCOCC1, the cytotoxicity call was “inactive”. NC[C@@H]1CC(=O)N(Cc2ccccc2)C1 was tested, and the cytotoxicity call was “inactive”. For Cc1ccc(S(=O)(=O)N[C@H]2CC[C@H](CC(=O)N3CCC(Cc4ccccc4)CC3)O[C@@H]2CO)cc1, the cytotoxicity call was “inactive”. For CC(COc1ccccc1)N(CCCl)Cc1ccccc1.Cl (stereo not given), the cytotoxicity call was “inactive”. C[C@@H]1CCCCO[C@H](CN(C)C(=O)Nc2ccc(C(F)(F)F)cc2)[C@@H](C)CN([C@H](C)CO)C(=O)c2cc(NC(=O)c3ccncc3)ccc2O1 was tested, and the cytotoxicity call was “inactive”. With Cc1ccc(S(=O)(=O)N(C)C[C@@H]2OCCCC[C@@H](C)Oc3ccc(NC(=O)Nc4ccc(C(F)(F)F)cc4)cc3C(=O)N([C@@H](C)CO)C[C@H]2C)cc1 the cytotoxicity call was “active”. In the case of C[C@H]1CN([C@@H](C)CO)C(=O)Cc2cc(NC(=O)Nc3ccc4c(c3)OCO4)ccc2O[C@H]1CN(C)Cc1ccc(Cl)c(Cl)c1, the cytotoxicity call is reported as “active”. With C[C@@H]1CN([C@@H](C)CO)C(=O)c2cccc(NC(=O)Nc3ccc(F)cc3)c2O[C@@H]1CN(C)Cc1ccc(Oc2ccccc2)cc1 the cytotoxicity call was “inactive”. With CCOC(=O)c1cc2c(c(-c3ccccc3)n1)[C@@H](CCO[Si](C)(C)C(C)(C)C)N([S@](=O)C(C)(C)C)C2 the cytotoxicity call was “inactive”. With Cc1noc(C)c1NC(=O)N(C)C[C@H]1Oc2c(NC(=O)c3cnccn3)cccc2C(=O)N([C@@H](C)CO)C[C@H]1C the cytotoxicity call was “inactive”. For C[C@@H]1CCCCO[C@H](CN(C)Cc2ccc3c(c2)OCO3)[C@H](C)CN([C@@H](C)CO)C(=O)c2cc(NS(=O)(=O)c3ccc(Cl)cc3)ccc2O1, the cytotoxicity call was “active”.
